This passage reports Potency results from PubChem BioAssay (NCATS).

Several values for one entry are separate records, joined by “and”; a condition that tells them apart may be missing. Equal entries are not always repeated. Inconclusive results are not listed. Activity calls are given as the source filed them. Calls follow the shape of the dose curve; as a rule, active = well fitted inhibition curve with a large enough effect; inconclusive = small, poorly fitted or top-dose-only effect; inactive = no such curve, though single readings can be large or run the other way.
Potency is read from the fitted curve at half-maximal effect.

Chain of Tyrosine-protein kinase Yes (Homo sapiens) (P07947 whole entry, looked up): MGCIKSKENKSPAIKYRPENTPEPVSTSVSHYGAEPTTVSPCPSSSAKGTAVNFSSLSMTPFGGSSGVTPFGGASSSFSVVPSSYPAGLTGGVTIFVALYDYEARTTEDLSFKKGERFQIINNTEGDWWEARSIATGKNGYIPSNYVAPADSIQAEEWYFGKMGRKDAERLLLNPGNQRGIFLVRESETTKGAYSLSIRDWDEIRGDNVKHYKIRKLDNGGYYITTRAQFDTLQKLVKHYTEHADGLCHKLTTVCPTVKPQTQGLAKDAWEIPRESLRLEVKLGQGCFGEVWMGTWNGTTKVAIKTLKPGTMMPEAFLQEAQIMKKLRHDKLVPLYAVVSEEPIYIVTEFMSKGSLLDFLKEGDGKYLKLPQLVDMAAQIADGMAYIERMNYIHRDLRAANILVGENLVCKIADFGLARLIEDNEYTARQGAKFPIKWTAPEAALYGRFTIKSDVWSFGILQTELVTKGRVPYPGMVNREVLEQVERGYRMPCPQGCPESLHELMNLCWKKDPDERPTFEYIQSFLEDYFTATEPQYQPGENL

The assay has as its target Tyrosine-protein kinase Yes (Homo sapiens) (UniProt P07947). The experiment in a line: qHTS for small molecule inhibitors of Yes1 kinase: Primary Screen (AID 686947). Also: nearly all actives have a fitted effect of over 60% in size. The note with it: Yes1 kinase biochemical qHTS inhibition; series mostly up to 76.9 µM. The procedure, abridged: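 ADP-Glo luminescence reports ADP formed by 4 nM Yes1 phosphorylating poly(E4Y) (0.3 mg/mL) with 0.1 mM ATP for 60 min at room temperature, following 20 min compound preincubation; normalised between DMSO wells with and without enzyme.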
For orientation: In qHTS, concentration-response curves come from the screen itself.
Turning to `COc1cc(N2CCN(C(C)C)CC2)ccc1Nc1nc(Nc2cccc(F)c2C(=O)O)c2cc[nH]c2n1`, the Potency result is “inactive”.
With `CS(=O)(=O)CCN(CC#N)Cc1ccc(-c2ccc3ncnc(Nc4ccc(OCc5cccc(F)c5)c(Cl)c4)c3c2)o1` the entry was “inactive”; with `Cc1ccc(C(=O)NC2CCCCC2)cc1-c1ccc(C(=O)NCC2CC2)cc1`, “inactive”; with `COc1ccc2c(-c3ccnc(Nc4cccc(OC(F)(F)F)c4)n3)cnn2n1`, 26 µM (active).
As for `Cc1cc(Cl)cc2c(N=Nc3ccc(S(N)(=O)=O)cc3)c(O)[nH]c12`, the figure is 10.4 µM (active); as for `COc1cc2c(cc1Nc1nc(N3CCc4ccccc43)c3cc[nH]c3n1)N(C(=O)CN(C)C)CC2`, “inactive”.
For the compound `Fc1ccc(Nc2nccc(-c3c(-c4ccc(C(F)(F)F)cc4)nn4ncccc34)n2)cc1F`, the Potency result is “inactive”.
As for `CN(C)C(=O)OC1CNC(C#Cc2cc3ncnc(Nc4ccc(OCc5cccc(F)c5)c(Cl)c4)c3s2)C1` (stereo not given), the figure is 8.23 µM (active) and 7.33 µM (active).
As for `O=C(OC1CNC(C#Cc2cc3ncnc(Nc4ccc5c(cnn5Cc5ccccc5)c4)c3s2)C1)N1CCOCC1` (stereo not given), the figure is 1.04 µM (active); as for `Fc1ccc(-c2ncn(C3CCNCC3)c2-c2ccnc(Oc3ccccc3)n2)cc1`, 11.6 µM (active).
With `O=S1CCN(Cc2ccc(-c3ccc4ncnc(Nc5ccc(OCc6cccc(F)c6)c(Cl)c5)c4c3)o2)CC1` the figure was 2.07 µM (active); with `NS(=O)(=O)c1ccc(N=Cc2c(O)[nH]c3ccc4ncsc4c23)cc1`, 823 nM (active) and 923 nM (active).
Regarding `Cc1ccc(Nc2ccnc(Nc3cccc(C(N)=O)c3)n2)cc1O`, the Potency was 0.0292 µM (active).
As for `O=C1NC(=O)C(c2cccc(Cl)c2)=C1Nc1ccc(Cl)c(C(=O)O)c1`, the entry is “inactive”; as for `CCn1c(-c2nonc2N)nc2cnc(Oc3cccc(NC(=O)c4ccc(N(C)C)cc4)c3)cc21`, “inactive”; as for `COc1cc(C)c(N(C)C(=O)CN(C)C)cc1Nc1nc(Nc2cccc(F)c2C(N)=O)c2cc[nH]c2n1`, “inactive”.
As to `Nc1nccc(-c2c(-c3ccc(F)cc3)ncn2C2CCC(O)CC2)n1` (stereo not given), the Potency was 0.733 µM (active).
As for `CS(=O)(=O)Nc1ccc(-c2ccc3c(NC(=O)C4CC4)n[nH]c3c2)cc1`, the figure is 20.7 µM (active); as for `Fc1cccc(COc2ccc(Nc3ncnc4sc(-c5ccco5)cc34)cc2Cl)c1`, “inactive”.
On to `Cc1nn(C)c2cc(N(C)c3ccnc(Nc4cccc(S(N)(=O)=O)c4)n3)ccc12`, for which the Potency is 1.16 µM (active).
As for `O=S1CCN(Cc2ccc(-c3ccc4ncnc(Nc5ccc(OCc6ccccc6)c(F)c5)c4c3)o2)CC1`, the figure is 0.463 µM (active); as for `CC(C)c1ccc(-c2cc(-c3cn[nH]c3-c3ccccn3)ccn2)cc1`, 23.2 µM (active).
With `O=C(Nc1n[nH]c2cc(-c3cc(F)ccc3F)ccc12)C1CC1` the figure was 26 µM (active).
With `O=C(OC1CNC(C#Cc2cc3ncnc(Nc4ccc(Cc5ccccc5)cc4)c3s2)C1)N1CCOCC1` (stereo not given) the figure was 2.07 µM (active); with `CS(=O)(=O)CCNCc1cc(-c2cc3c(Nc4ccc(OCc5cccc(F)c5)c(Cl)c4)ncnc3s2)cs1`, 46.3 µM (active); with `C#Cc1cccc(Nc2ncnc3ccc(OCCCCNCCS(C)(=O)=O)cc23)c1`, 7.33 µM (active).
`COc1cccc(-n2ncc3c(NN=Cc4ccc(F)cc4)ncnc32)c1`: the Potency is 0.582 µM (active).
On to `CC(=O)Nc1cccc(C#Cc2cncnc2Nc2ccc(OCc3cccc(F)c3)c(Cl)c2)c1`, for which the Potency was 23.2 µM (active).
Consider `NCc1ccc(-n2c(-c3nonc3N)nc3cnccc32)cc1`, for which the Potency result was “inactive”.
As for `O=C1Nc2ccccc2C1=C1CCc2cc(O)ccc21`, the figure is 9.23 µM (active); as for `COc1cc2ncnc(Nc3ccc(C)c(O)c3)c2cc1OC`, 0.164 µM (active).
As for `Cc1cc(O)cc(C)c1C=Cc1cncc(C(=O)N(C)C)c1`, the figure is 23.2 µM (active).
As for `NS(=O)(=O)c1ccc(N=Nc2c(O)[nH]c3ccc(C(=O)NCCc4cnc[nH]4)cc23)cc1`, the figure is 2.6 µM (active).
On to `CC1=C(C(=O)Nc2ccc3[nH]ncc3c2)C(c2ccc3ccccc3c2)CC(=O)N1` (stereo not given), for which the Potency is 0.582 µM (active).
With `Nc1nc(-c2ccc3c(c2)C(=Cc2cc(Br)c(O)c(Br)c2)C(=O)N3)cs1` the figure was 1.46 µM (active).
